# Out of some 200,000 compounds screened, about 10 (0.005%) were called active. Where a call stands in place of a potency, no number is given. Inconclusive results (about 8%) are left out. Calls follow the shape of the dose curve; as a rule, active = well fitted inhibition curve with a large enough effect; inconclusive = small, poorly fitted or top-dose-only effect, or effect the other way, or another doubt; inactive = no such curve, though single readings can be large or run the other way. The full list was thinned out, with actives kept by preference.
# Target: Lysosomal alpha-glucosidase (Homo sapiens) (UniProt P10253)
# Assay: qHTS Assay for Inhibitors of Human alpha-Glucosidase as a Potential Chaperone Treatment of Pompe Disease
# Conditions: purified human GAA, 4-MU-alpha-glucoside fluorescence; series mostly up to 76.9 µM
# Description: NIH Chemical Genomics Center [NCGC] NIH Molecular Libraries Probe Production centers Network [MLPCN] MLPCN Grant: 1R03MH084841-01 Assay Submitter (PI): Wei Zheng NCGC Assay Overview: Alpha-glucosidase is responsible for hydrolysis of terminal, non-reducing 1,4-linked alpha-D-glucose residues with release of alpha-D-glucose. It is a lysosomal hydrolase that is required for the degradation of a small percentage (1-3%) of cellular glycogen in human. Deficiency of this enzyme results in glycogen-storage disease type II (GSDII), also referred to as Pompe disease, an autosomal recessive disorder. Structurally normal glycogen is accumulated in lysosomes and cytoplasm in affected patients, primarily in muscle tissues. Excessive glycogen storage within lysosomes may interrupt normal functioning of other organelles and leads to cellular injury. In turn, this leads to enlargement and dysfunction of the entire organ involved (eg, cardiomyopathy and muscle weakness). It has reported that the improper folding and trafficking of alpha-glucosidase resulting from the genetic mutations may account for a significant number of Pompe patients. […] We optimized this alpha-glucosidase assay in 1536-well plate format for identifying the novel small molecule inhibitors with the structures other than the sugar analogs in order to develop the new pharmacological chaperones.
# NCGC Assay Protocol Summary: This is a fluorogenic enzyme assay with 4-methylumbelliferyl-alpha-D-[…] as the substrate and human alpha-glucosidase as the enzyme preparation. Upon the hydrolysis of this fluorogenic substrate, the resulting product, 1. 4-methyllumbelliferone, can be excited at 365 nm and emits at 440 nm which can be detected by a standard fluorescence plate reader. Data were normalized to the controls for basal activity (without enzyme) and 100% activity (with enzyme). In the AC50 values were determined from concentration-response data modeled with the standard Hill equation. Assay buffer: 50 mM citric acid (titrated with potassium phosphate to pH 5.0), 0.005% Tween-20, pH 5.0. (pH 5.0 is an optimal condition for this enzyme assay) 1536-well assay protocol for the human alpha-glucosidase: (1) Add 2 ul/well of enzyme (4 nM final) (2) Add 23 nL compounds in DMSO solution. The final titration was 0.7 nM to 77 uM. (3) Add 1 ul of substrate (400 uM final) (4) Incubate at room temperature for 20 min. (5) Add 2 ul stop solution (1M NaOH and 1M Glycine mixture, pH 10) (6) Detect the assay plate in a ViewLux plate reader (PerkinElmer) with Ex=365 nm and Em=440nm. Keywords: Alpha-glucosidase, Pompe Disease, pharmacological chaperone, chaperone therapy, high throughput screening, alpha-glucosidase inhibitor, MLSMR, MLSCN, NIH Roadmap, qHTS and NCGC
# Potency is read from the fitted curve at half-maximal effect.
row,Compound,Potency
1,Cc1ccc(-n2c(C)cc(/C=C3\C(=O)NC(=O)N(C)C3=O)c2C)cc1C,inactive
2,CCOP(=O)(OCC)C(NC(=O)c1ccc(OC)cc1)C(Cl)(Cl)Cl (stereo not given),inactive
3,Cc1c(C(=O)O)cccc1-n1c(C)cc(/C=C2\C(=O)NC(=O)N(c3ccc4c(c3)OCO4)C2=O)c1C,inactive
4,Cc1cc(/C=C2/C(=O)NC(=O)N(Cc3ccco3)C2=O)c(C)n1-c1ccc(C(=O)O)cc1,31.6 µM (active)
5,CCN1CC2C3CCC(C)(O3)C2C1 (stereo not given),inactive
